Results on 24 compounds are retold here after PubChem BioAssay (NCATS).

Assay [1] addresses Cytochrome P450 3A4 (Homo sapiens) (UniProt P08684). Briefly: Cytochrome P450 family 3 subfamily A member 4 (CYP3A4) small molecule antagonists: luciferase qHTS assay (AID 1645841; active = well fitted curve in the direction sought with a large enough effect in the repeat runs; an effect the other way counts as inactive or inconclusive; also: nearly all actives have a fitted effect of over 45% in size). The following applies: P450-Glo CYP3A4 enzyme assay, luciferin luminescence; series mostly up to 57.4 µM. The procedure, abridged:
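Luminescent CYP3A4 activity readout: compounds plus enzyme-substrate mix 10 min at room temperature, reaction started with NADPH regenerating system for 1 h, stopped with detection reagent, read after 20 min. Ketoconazole served as control.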
For orientation: Quantitative high-throughput screening tests each substance at several concentrations.

Assay [2] is described as follows: Primary qHTS for small molecule stabilizers of the endoplasmic reticulum resident proteome: Secreted ER Calcium Modulated Protein (SERCaMP) assay (AID 1508630). Also: % is scaled to controls: 0 for no effect and ±100 for the full control effect. The note with it: SH-SY5Y GLuc-SERCaMP (Gaussia luciferase released on ER calcium loss) secretion, thapsigargin, luminescence; series mostly up to 38.4 µM. The procedure, abridged:
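GLuc-SERCaMP-expressing SH-SY5Y cells, pretreated 16 h with compound, are challenged with thapsigargin to empty ER calcium stores; after 4 h, coelenterazine is added directly to the medium and luminescence is imaged.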

Assay [3] can be described thus: A High-Content qHTS Against Drug Library for the Identification of Small Molecules that Inhibit DYT1 Early Onset Primary Dystonia-Associated Cell Pathology (AID 1645839; calls by dose curve; also: potency is read from the fitted curve at half-maximal effect). The following applies: HEK293 Flp-In EGFP-delE TorsinA, punctate imaging, 48 h; series mostly up to 46.1 µM. The procedure, abridged: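 In this high-content image screen, delE TorsinA mislocalization in inducible Flp-In 293 cells is scored as %pathology, with cell count serving as the counterscreen. Compound exposure lasts 48 h under tetracycline induction in reduced-serum medium.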

A short description of assay [4]: Primary qHTS for inhibitors of nuclear receptor binding SET domain protein 2 (NSD2) in an isogenic RCH-ACV NSD2 p.E1099K mutant (9B) (AID 1645876). Also: nearly all actives have a fitted effect of over 70% in size. Also: potency is read from the fitted curve at half-maximal effect. The note with it: RCH-ACV NSD2 E1099K (9B) viability, CellTiter-Glo, 72 h; series mostly up to 44.9 µM.
Assay [5] can be described thus: Primary qHTS for inhibitors of nuclear receptor binding SET domain protein 2 (NSD2) in an RCH-ACV wild type WT cells (2C) (AID 1645877). Also: nearly all actives have a fitted effect of over 70% in size. Also: potency is read from the fitted curve at half-maximal effect. As to activity change, negative = cell killing: % is scaled to controls: 0 for no effect and ±100 for the full control effect. The note with it: RCH-ACV (leukaemia line) NSD2 WT (2C) viability, CellTiter-Glo, 72 h; series mostly up to 44.9 µM.
For assay [6], the target named is Cytochrome P450 2D6 (Homo sapiens) (UniProt P10635). Nature of the assay: Cytochrome P450 family 2 subfamily D member 6 (CYP2D6) small molecule antagonists: luciferase biochemical (cell-free) qHTS assay (AID 1645840; active = well fitted curve in the direction sought with a large enough effect in the repeat runs; an effect the other way counts as inactive or inconclusive; also: nearly all actives have a fitted effect of over 55% in size; also: potency is read from the fitted curve at half-maximal effect; as to activity change, negative = inhibition: % is scaled to controls: 0 for no effect and ±100 for the full control effect). The following applies: P450-Glo CYP2D6 enzyme, luciferin luminescence, 1 h; series mostly up to 57.4 µM. The procedure, abridged: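 P450-Glo luminescent screen: recombinant CYP2D6 enzyme–proluciferin substrate mix preincubated with compound 10 min at room temperature, then NADPH regeneration added for 1 h at room temperature. Detection reagent added for 20 min; luciferin light read as relative luminescence units.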

Assay [7] concerns the target Cytochrome P450 2C9 (Homo sapiens) (UniProt P11712). Briefly: Cytochrome P450 family 2 subfamily C member 9 (CYP2C9) small molecule antagonists: luciferase biochemical (cell-free) qHTS assay (AID 1645842; active = well fitted curve in the direction sought with a large enough effect in the repeat runs; an effect the other way counts as inactive or inconclusive; also: nearly all actives have a fitted effect of over 55% in size; also: potency is read from the fitted curve at half-maximal effect). The note with it: P450-Glo CYP2C9 enzyme assay, luciferin luminescence; series mostly up to 57.4 µM. The procedure, abridged:
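Luminescence, after 20 min with luciferin detection reagent, reflected CYP2C9 turnover during a 1 h NADPH-driven reaction at 37C. Enzyme-substrate mix contained 0.4% bovine serum albumin and was preincubated with compound 10 min at room temperature.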

Another assay addresses Papain (Carica papaya) (UniProt P00784). Nature of the assay: Primary qHTS assay for inhibitors of the protease papain (AID 1645873).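 Also: papain turnover of Z-FR-AMC read as the AMC fluorescence gain over 10 min; % is scaled to controls: 0 for no effect and ±100 for the full control effect.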 The following applies: papain Z-FR-AMC cleavage, AMC fluorescence; series mostly up to 49.8 µM.

Molecules are shown by their SMILES. Several values for one entry are separate records, joined by “and”; a condition that tells them apart may be missing. Equal entries are not always repeated. Results filed as inconclusive are left out. The source holds several records for some structures; these can differ, active in one and inactive in another. Activity calls are given as the source filed them. Unless noted, calls follow the shape of the dose curve; as a rule, active = well fitted curve in the direction sought with a large enough effect; inconclusive = small, poorly fitted or top-dose-only effect, or another doubt; inactive = no such curve, though single readings can be large; an effect the other way counts as inactive or inconclusive.

Cytochrome P450 2C9 (Homo sapiens), sequence (P11712 whole entry, looked up): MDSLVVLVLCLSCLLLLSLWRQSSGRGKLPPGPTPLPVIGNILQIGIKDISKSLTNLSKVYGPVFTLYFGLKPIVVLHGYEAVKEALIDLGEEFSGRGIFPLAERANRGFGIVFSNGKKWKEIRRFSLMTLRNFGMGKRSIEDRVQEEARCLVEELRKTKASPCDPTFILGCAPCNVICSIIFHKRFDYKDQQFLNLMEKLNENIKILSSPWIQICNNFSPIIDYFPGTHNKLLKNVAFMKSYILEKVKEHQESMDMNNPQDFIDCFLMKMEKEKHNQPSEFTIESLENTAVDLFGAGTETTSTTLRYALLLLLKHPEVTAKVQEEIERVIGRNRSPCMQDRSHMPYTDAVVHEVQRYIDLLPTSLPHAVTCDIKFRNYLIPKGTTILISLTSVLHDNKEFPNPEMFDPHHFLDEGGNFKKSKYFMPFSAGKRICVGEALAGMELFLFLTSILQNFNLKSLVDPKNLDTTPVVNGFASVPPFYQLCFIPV
Cytochrome P450 2D6 (Homo sapiens), sequence (P10635 whole entry, looked up): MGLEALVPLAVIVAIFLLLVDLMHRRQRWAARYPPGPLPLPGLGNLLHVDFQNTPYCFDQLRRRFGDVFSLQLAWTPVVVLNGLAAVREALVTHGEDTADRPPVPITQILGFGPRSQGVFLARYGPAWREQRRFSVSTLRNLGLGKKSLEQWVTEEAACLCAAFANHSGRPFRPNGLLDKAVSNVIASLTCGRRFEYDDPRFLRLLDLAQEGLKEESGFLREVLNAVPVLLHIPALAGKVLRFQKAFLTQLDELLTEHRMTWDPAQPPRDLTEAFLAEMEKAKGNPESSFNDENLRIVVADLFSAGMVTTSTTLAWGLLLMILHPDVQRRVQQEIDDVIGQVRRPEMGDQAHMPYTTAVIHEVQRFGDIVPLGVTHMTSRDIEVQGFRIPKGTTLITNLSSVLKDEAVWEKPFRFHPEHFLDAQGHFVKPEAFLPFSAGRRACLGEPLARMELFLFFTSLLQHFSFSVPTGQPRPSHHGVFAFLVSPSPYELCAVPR
Cytochrome P450 3A4 (Homo sapiens), sequence (P08684 whole entry, looked up): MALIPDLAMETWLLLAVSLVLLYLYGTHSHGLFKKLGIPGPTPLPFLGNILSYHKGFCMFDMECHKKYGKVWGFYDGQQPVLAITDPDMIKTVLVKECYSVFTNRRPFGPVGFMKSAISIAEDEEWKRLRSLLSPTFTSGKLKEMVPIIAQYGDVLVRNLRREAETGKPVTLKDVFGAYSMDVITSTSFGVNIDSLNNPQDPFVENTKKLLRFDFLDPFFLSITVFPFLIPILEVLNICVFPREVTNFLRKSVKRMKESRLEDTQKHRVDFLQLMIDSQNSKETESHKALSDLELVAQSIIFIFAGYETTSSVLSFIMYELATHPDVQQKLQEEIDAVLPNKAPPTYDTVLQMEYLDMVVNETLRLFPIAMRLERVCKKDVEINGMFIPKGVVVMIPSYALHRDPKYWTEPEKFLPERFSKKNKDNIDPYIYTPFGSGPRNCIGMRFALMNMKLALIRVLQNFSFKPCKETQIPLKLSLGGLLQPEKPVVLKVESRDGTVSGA
Papain (Carica papaya), sequence (P00784 whole entry, looked up): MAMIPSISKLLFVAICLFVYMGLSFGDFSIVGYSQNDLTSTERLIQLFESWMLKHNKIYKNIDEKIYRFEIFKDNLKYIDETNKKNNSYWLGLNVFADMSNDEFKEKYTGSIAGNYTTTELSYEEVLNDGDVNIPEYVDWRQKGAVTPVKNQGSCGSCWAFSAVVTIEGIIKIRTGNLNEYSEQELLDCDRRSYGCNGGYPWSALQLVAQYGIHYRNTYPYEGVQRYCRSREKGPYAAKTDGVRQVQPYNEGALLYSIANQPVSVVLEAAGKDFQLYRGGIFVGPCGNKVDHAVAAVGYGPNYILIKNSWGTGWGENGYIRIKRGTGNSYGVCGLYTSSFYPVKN

As to `CNC1CCCN(c2c(F)cc3c(=O)c(C(=O)O)cn(C4CC4)c3c2OC)C1` (configuration not stated), the call in assay [1] was inactive.
On to `O=NN(CCCl)C(=O)NC1CCCCC1`, for which, in assay [1], the compound was called inactive.
On to `Cc1onc(-c2ccccc2Cl)c1C(=O)N[C@@H]1C(=O)N2[C@@H]1SC(C)(C)[C@@H]2C(=O)O`, for which the Potency entry in assay [2], in assay [3], in assay [4] and in assay [5] was “inactive” in each case.
Regarding `N[C@@H](C(=O)N[C@@H]1C(=O)N2C(C(=O)O)=C(Cl)CS[C@H]12)c1ccccc1`, in assay [2], the Potency entry is “inactive”. The % pathology change, negative = correction in assay [3] is 10.3% [at 9.22 µM] (inactive). The activity change, negative = inhibition in assay [6] was 16.7% [at 11.5 µM] (inactive); in assay [7], 11.4% [at 11.5 µM] (inactive). Further, the outcome in assay [4] was “inactive [at 9.23 µM]”. Further, the activity change, negative = cell killing in assay [5] was -2.72% [at 9.23 µM] (inactive).
For the compound `CC(C)Cn1cnc2c(N)nc3ccccc3c21`, the Potency entry in assay [2], in assay [3], in assay [7], in assay [4] and in assay [5] was “inactive” in each case.
For `CC(C(=O)O)c1ccc2c(c1)CC(=O)c1ccccc1S2` (configuration not stated), the Potency result in assay [2], in assay [3], in assay [7], in assay [4] and in assay [5] was “inactive” throughout.
On to `COc1cc(NS(=O)(=O)c2ccc(N)cc2)nc(OC)n1`, for which the Potency entry in assay [2], in assay [3], in assay [6], in assay [4] and in assay [5] was “inactive” each time.
Turning to `Cn1c(=O)c2c(ncn2CC(O)CO)n(C)c1=O` (configuration not stated), the Potency result in assay [2], in assay [3], in assay [6], in assay [7], in assay [4] and in assay [5] was “inactive” in each case.
Take `CCCCc1oc2ccc(NS(C)(=O)=O)cc2c1C(=O)c1ccc(OCCCN(CCCC)CCCC)cc1`: the Potency result in assay [2] was “inactive”. The Potency was 5.01 µM (active) in assay [3]; 2.75 µM (active) and 3.38 µM (active) in assay [6]; 12.3 µM (active) and 12 µM (active) in assay [7]; 2.99 µM (active) and 11.5 µM (active) and 5.9 µM (active) in assay [4]; 2.99 µM (active) and 9.16 µM (active) and 6.61 µM (active) in assay [5].
Regarding `COC(=O)Nc1nc2ccc(Sc3ccccc3)cc2[nH]1`, the Potency result in assay [2], in assay [3], in assay [6] and in assay [7] was “inactive” in each case. The Potency in assay [4] is 266 nM (active) and 417 nM (active); in assay [5] it was 266 nM (active) and 372 nM (active).
Take `CCC(=O)O[C@]1(C(=O)CCl)[C@@H](C)C[C@H]2[C@@H]3CCC4=CC(=O)C=C[C@]4(C)[C@@]3(F)[C@@H](O)C[C@@]21C`: the Potency result in assay [2] and in assay [3] was “inactive” in each case. Also, the Potency in assay [6] was 11 µM (active); in assay [7], 17.4 µM (active); in assay [4], 23.5 µM (active); in assay [5], “inactive and 1 nM (active)”.
On to `CNS(=O)(=O)CCc1ccc2[nH]cc(C3CCN(C)CC3)c2c1`, for which the Potency entry (in assay [2]; in assay [3]; in assay [7]; with Papain (Carica papaya); in assay [4]) was “inactive” throughout.
With `CN(CCOc1ccc(CC2SC(=O)NC2=O)cc1)c1ccccn1` (configuration not stated), the Potency entry in assay [2], in assay [3], in assay [7], in assay [4] and in assay [5] was “inactive” throughout.
For the compound `O=P(O)(O)C(O)(Cc1cccnc1)P(=O)(O)O`, the Potency result in assay [2], in assay [3], in assay [6], in assay [7], in assay [4] and in assay [5] was “inactive” throughout.
As to `COc1cnc(NS(=O)(=O)c2ccc(N)cc2)nc1`, the Potency result in assay [2], in assay [3], in assay [6], in assay [7], in assay [4] and in assay [5] was “inactive” each time.
With `COc1nc(N)nc2c1ncn2[C@@H]1O[C@H](CO)[C@@H](O)[C@@H]1O`, the Potency result in assay [2], in assay [3], in assay [6] and in assay [7] was “inactive” throughout. Further, the values for the Potency in assay [4] and in assay [5] were 5.31 µM (active) and 6.68 µM (active), respectively.
Consider `CCOC(=O)[C@H](CCc1ccccc1)N[C@H]1CS[C@H](c2cccs2)CN(CC(=O)O)C1=O`, for which the Potency result in assay [2], in assay [3], in assay [6], in assay [7], in assay [4] and in assay [5] was “inactive” in each case.
`COCCCOc1cc(C[C@@H](C[C@H](N)[C@@H](O)C[C@H](C(=O)NCC(C)(C)C(N)=O)C(C)C)C(C)C)ccc1OC`: the Potency result in assay [2], in assay [3], in assay [6], in assay [7] and in assay [5] was “inactive” throughout.
With `NS(=O)(=O)c1cc2c(cc1Cl)NC(C(Cl)Cl)NS2(=O)=O` (configuration not stated), the Potency result in assay [2], in assay [3], in assay [6], in assay [7], in assay [4] and in assay [5] was “inactive” throughout.
Take `COc1ccc(C(=O)CC(=O)c2ccc(C(C)(C)C)cc2)cc1`: the Potency entry in assay [2], in assay [3], in assay [6], in assay [7], in assay [4] and in assay [5] was “inactive” throughout.
For the compound `CN(Cc1cc(Br)cc(Br)c1N)C1CCCCC1`, the Potency result in assay [2], in assay [3], in assay [4] and in assay [5] was “inactive” each time. In addition, in assay [6], the Potency was 0.0195 µM (active).
Take `N=C(N)c1ccc(OCCCCCOc2ccc(C(=N)N)cc2)cc1`: the Potency entry in assay [2], in assay [3] and in assay [6] was “inactive” each time. Also, the Potency is 4.73 µM (active) and 3.72 µM (active) in assay [4]; 4.22 µM (active) and 4.68 µM (active) in assay [5].
Regarding `C[C@]12C=CC(=O)C=C1CC[C@@H]1[C@@H]2C(=O)C[C@@]2(C)[C@H]1CC[C@]2(O)C(=O)CO`, the Potency result in assay [2], in assay [3], in assay [4] and in assay [5] was “inactive” each time.
`CNS(=O)(=O)Cc1ccc2[nH]cc(CCN(C)C)c2c1`: the Potency result in assay [2], in assay [3], in assay [6], in assay [7], in assay [4] and in assay [5] was “inactive” in each case.
